According to the supplement of paper PMC10849652:
About 7,900 targets were measured; listed, in parts, are those with a hit and a random draw of the rest. About 0.6% of all pairs of compound and target were hits. A number with no mark means an inactive call.

Experiments:
Assay in all cases: log2 fold change, soluble protein after heating vs DMSO (PISA); higher = thermal stabilisation; K562 cells, 10 uM, 30 min; active = over 0.2 and 3.5 SD of the protein, either way, in both replicates (recomputed)
[1] = compound: CS(=O)(=O)c1ccc(-c2cnc(N)c(C(=O)Nc3ccccc3)n2)cc1
How it was run: (§1)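 K562 cells at 2×10^6 cells/mL were treated for 30 min with 10 μM compound, and aliquots were heated for 3 min over 48°C-58°C before pooling. Extraction used PBS with 0.5% NP-40 at 4°C, and soluble protein was the supernatant after 21,000xg for 90 min, measured by TMTpro 16plex LC-MS/MS with channel sums equalised. Thermal stability values, relative to control samples and from duplicates, are log2 fold changes.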

crizotinib = compound: C[C@@H](Oc1cc(-c2cnn(C3CCNCC3)c2)cnc1N)c1c(Cl)ccc(F)c1Cl [crizotinib]
How it was run: as §1

[2] = compound: C[C@@H]1COCCN1C2=NC(=NC(=C2)C3(CC3)S(=O)(=O)C)C4=C5C=CNC5=CC=C4
How it was run: as §1

[3] = compound: C[C@H](C1=CC=C(C=C1)C(=O)NC2=C3C=CNC3=NC=C2)N
How it was run: as §1

duvelisib = compound: C[C@H](Nc1ncnc2nc[nH]c12)c1cc2cccc(Cl)c2c(=O)n1-c1ccccc1 [duvelisib]
How it was run: as §1

gandotinib = compound: Cc1cc(Nc2cc(CN3CCOCC3)c3nc(C)c(Cc4ccc(Cl)cc4F)n3n2)n[nH]1 [gandotinib]
How it was run: as §1

tozasertib = compound: Cc1cc(Nc2cc(N3CCN(C)CC3)nc(Sc3ccc(NC(=O)C4CC4)cc3)n2)n[nH]1 [tozasertib]
How it was run: as §1

[4] = compound: Cc1cc(SCc2sc(-c3ccc(C(F)(F)F)cc3)nc2C)ccc1OCC(=O)O
How it was run: as §1

doramapimod = compound: Cc1ccc(-n2nc(C(C)(C)C)cc2NC(=O)Nc2ccc(OCCN3CCOCC3)c3ccccc23)cc1 [doramapimod]
How it was run: as §1

ispinesib = compound: Cc1ccc(C(=O)N(CCCN)[C@@H](c2nc3cc(Cl)ccc3c(=O)n2Cc2ccccc2)C(C)C)cc1 [ispinesib]
How it was run: as §1

bafetinib = compound: Cc1ccc(NC(=O)c2ccc(CN3CC[C@H](N(C)C)C3)c(C(F)(F)F)c2)cc1Nc1nccc(-c2cncnc2)n1 [bafetinib]
How it was run: as §1

[5] = compound: Cc1cccc(CC(=O)N2CCc3c2ccc(-c2cn(C)c4ncnc(N)c24)c3F)n1
How it was run: as §1

nilotinib = compound: Cc1cn(-c2cc(NC(=O)c3ccc(C)c(Nc4nccc(-c5cccnc5)n4)c3)cc(C(F)(F)F)c2)cn1 [nilotinib]
How it was run: as §1

[6] = compound: Cc1nc(Nc2n[nH]c3c2CN(C(=O)N[C@H](CN(C)C)c2ccccc2)C3(C)C)c2sccc2n1
How it was run: as §1

dasatinib = compound: Cc1nc(Nc2ncc(C(=O)Nc3c(C)cccc3Cl)s2)cc(N2CCN(CCO)CC2)n1 [dasatinib]
How it was run: as §1

[7] = compound: Cc1ncc(-c2ccnc(Nc3ccc(S(C)(=O)=O)cc3)n2)n1C(C)C
How it was run: as §1

[8] = compound: Cn1cc(-c2ccc3c(c2)CCN3C(=O)Cc2cccc(C(F)(F)F)c2)c2c(N)ncnc21
How it was run: as §1

[9] = compound: Cn1cc(-c2ccc3nnc(C(F)(F)c4ccc5ncccc5c4)n3n2)cn1
How it was run: as §1

tipifarnib = compound: Cn1cncc1[C@@](N)(c1ccc(Cl)cc1)c1ccc2c(c1)c(-c1cccc(Cl)c1)cc(=O)n2C [tipifarnib]
How it was run: as §1

mubritinib = compound: FC(F)(F)c1ccc(/C=C/c2nc(COc3ccc(CCCCn4ccnn4)cc3)co2)cc1 [mubritinib]
How it was run: as §1

Chain of UniProt Q9UKD1 (Q9UKD1 whole entry, looked up): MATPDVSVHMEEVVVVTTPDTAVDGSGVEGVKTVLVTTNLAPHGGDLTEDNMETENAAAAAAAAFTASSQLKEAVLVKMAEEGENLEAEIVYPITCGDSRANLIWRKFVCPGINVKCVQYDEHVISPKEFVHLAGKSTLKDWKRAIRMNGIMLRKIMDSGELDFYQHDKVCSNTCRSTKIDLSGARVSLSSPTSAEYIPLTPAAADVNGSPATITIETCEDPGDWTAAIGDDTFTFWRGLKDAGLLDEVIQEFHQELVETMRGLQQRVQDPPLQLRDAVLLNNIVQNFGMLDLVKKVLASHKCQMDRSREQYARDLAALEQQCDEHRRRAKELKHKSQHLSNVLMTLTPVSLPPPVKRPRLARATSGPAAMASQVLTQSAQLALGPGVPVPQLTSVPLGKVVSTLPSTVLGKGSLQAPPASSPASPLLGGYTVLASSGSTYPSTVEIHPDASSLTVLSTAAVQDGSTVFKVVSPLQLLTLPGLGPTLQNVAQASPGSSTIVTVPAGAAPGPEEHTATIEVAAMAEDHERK
Chain of UniProt P15104 (P15104 whole entry, looked up): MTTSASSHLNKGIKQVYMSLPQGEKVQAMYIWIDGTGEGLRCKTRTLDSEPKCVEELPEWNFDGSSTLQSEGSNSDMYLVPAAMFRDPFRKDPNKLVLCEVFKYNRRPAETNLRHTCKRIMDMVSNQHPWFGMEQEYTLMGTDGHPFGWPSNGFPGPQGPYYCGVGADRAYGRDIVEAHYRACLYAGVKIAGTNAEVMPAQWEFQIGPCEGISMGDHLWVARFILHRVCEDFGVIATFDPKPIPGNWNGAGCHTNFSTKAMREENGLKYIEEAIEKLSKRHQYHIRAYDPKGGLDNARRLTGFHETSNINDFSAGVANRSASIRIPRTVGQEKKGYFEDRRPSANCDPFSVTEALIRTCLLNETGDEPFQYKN
Chain of UniProt P55795 (P55795 whole entry, looked up): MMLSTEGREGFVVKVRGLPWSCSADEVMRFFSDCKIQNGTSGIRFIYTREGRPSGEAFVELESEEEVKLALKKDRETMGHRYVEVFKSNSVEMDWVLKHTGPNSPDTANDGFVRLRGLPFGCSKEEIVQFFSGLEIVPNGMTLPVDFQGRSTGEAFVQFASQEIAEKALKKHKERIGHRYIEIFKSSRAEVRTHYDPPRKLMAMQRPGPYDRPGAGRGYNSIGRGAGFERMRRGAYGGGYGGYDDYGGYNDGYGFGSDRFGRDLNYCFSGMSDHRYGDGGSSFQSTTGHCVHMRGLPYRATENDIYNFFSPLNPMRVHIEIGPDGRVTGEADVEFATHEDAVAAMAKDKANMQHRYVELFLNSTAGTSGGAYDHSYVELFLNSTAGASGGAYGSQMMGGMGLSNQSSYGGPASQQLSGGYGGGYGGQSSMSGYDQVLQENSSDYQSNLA
Chain of UniProt P69905 (P69905 whole entry, looked up): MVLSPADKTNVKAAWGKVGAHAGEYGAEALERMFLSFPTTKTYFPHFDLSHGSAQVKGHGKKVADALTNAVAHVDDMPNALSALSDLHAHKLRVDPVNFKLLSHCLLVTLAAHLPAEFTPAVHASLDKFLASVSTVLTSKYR
Chain of UniProt P00367 (P00367 whole entry, looked up): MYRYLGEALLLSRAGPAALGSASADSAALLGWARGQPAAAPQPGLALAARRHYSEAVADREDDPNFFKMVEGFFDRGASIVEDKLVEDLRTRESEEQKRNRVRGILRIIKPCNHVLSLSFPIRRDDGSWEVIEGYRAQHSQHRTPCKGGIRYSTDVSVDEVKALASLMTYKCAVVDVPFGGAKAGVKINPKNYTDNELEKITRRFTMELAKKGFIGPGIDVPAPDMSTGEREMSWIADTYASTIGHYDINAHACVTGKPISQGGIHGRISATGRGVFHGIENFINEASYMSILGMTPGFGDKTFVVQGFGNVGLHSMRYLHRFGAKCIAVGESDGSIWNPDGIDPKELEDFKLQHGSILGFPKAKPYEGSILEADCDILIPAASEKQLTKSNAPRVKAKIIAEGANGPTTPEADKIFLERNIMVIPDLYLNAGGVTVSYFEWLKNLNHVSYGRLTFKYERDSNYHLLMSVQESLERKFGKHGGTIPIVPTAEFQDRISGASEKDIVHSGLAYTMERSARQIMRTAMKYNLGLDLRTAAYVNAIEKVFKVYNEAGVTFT
Chain of UniProt Q9BTY2 (Q9BTY2 whole entry, looked up): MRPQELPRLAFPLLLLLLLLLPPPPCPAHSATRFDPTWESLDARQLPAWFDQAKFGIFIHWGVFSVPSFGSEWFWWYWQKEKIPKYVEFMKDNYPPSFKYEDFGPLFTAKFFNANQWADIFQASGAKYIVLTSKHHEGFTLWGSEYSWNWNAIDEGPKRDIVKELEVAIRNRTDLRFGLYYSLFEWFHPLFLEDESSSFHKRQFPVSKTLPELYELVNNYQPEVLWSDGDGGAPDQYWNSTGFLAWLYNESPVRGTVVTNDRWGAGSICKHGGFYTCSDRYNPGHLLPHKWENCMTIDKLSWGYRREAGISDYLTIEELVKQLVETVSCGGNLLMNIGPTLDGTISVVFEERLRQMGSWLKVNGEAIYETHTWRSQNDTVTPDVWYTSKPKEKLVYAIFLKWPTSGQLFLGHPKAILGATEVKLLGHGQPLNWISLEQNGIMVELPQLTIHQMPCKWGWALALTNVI
Chain of UniProt P0C0S5 (P0C0S5 whole entry, looked up): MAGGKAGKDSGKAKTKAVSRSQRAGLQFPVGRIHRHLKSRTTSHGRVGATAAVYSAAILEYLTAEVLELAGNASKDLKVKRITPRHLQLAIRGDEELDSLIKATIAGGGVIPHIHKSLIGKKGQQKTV
Chain of UniProt Q96JB3 (Q96JB3 whole entry, looked up): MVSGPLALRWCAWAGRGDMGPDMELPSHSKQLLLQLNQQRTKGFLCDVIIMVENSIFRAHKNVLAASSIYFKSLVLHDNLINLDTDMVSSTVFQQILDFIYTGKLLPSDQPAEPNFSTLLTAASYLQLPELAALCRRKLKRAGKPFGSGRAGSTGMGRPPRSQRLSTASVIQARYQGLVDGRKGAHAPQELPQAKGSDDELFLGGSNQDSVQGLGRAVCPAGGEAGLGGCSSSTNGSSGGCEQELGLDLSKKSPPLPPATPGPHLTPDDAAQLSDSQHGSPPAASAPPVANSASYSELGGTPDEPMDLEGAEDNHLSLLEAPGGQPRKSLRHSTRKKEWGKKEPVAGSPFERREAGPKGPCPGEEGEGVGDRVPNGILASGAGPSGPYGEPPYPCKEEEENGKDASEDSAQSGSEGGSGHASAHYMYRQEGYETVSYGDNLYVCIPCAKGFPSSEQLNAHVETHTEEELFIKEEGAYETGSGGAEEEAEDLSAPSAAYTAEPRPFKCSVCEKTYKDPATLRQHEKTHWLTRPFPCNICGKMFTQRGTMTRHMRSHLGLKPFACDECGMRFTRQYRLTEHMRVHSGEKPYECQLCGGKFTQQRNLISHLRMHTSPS
Chain of UniProt Q53GQ0 (Q53GQ0 whole entry, looked up): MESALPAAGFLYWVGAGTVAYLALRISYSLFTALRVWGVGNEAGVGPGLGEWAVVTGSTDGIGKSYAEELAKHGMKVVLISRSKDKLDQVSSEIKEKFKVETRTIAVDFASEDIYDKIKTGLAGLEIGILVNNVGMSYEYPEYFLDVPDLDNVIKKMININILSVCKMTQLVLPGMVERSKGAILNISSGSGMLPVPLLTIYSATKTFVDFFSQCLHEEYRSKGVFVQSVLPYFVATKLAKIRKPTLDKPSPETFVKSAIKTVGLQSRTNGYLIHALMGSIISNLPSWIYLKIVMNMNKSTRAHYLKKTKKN
Chain of UniProt P13807 (P13807 whole entry, looked up): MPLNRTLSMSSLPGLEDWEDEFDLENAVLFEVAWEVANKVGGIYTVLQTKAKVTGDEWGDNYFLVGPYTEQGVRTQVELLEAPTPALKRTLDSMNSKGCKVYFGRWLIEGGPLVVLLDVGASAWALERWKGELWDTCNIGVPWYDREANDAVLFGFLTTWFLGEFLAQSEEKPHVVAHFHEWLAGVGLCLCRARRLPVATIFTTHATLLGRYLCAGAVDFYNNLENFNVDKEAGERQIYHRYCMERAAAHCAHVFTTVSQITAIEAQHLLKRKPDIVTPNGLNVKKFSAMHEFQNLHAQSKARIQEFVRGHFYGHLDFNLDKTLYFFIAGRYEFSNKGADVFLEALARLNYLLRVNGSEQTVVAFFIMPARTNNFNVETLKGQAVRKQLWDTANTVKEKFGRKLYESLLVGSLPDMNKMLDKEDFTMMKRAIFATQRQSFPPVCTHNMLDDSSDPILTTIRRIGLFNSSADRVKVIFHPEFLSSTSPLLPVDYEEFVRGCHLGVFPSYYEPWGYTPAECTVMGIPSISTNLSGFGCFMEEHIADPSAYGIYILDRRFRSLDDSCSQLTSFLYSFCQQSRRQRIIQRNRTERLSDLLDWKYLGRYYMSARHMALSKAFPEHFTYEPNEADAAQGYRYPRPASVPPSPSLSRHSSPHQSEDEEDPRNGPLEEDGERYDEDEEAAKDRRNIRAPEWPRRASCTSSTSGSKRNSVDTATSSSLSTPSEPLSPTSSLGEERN
Chain of UniProt Q13889 (Q13889 whole entry, looked up): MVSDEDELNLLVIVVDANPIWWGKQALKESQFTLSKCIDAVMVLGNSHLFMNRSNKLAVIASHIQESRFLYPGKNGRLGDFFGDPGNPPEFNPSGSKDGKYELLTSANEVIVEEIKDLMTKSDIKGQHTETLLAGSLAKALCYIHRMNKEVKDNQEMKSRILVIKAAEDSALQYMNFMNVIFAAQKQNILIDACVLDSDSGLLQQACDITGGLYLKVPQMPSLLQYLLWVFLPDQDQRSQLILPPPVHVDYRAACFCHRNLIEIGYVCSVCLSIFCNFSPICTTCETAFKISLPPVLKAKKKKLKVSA

Target	log2 fold change [1]	log2 fold change (crizotinib)	log2 fold change [2]	log2 fold change [3]	log2 fold change (duvelisib)	log2 fold change (gandotinib)	log2 fold change (tozasertib)	log2 fold change [4]	log2 fold change (doramapimod)	log2 fold change (ispinesib)	log2 fold change (bafetinib)	log2 fold change [5]	log2 fold change (nilotinib)	log2 fold change [6]	log2 fold change (dasatinib)	log2 fold change [7]	log2 fold change [8]	log2 fold change [9]	log2 fold change (tipifarnib)	log2 fold change (mubritinib)
FUCA2 (UniProt Q9BTY2)	0.021	-0.002	0.017	-0.05	0.007	0.041	-0.008	0.014	0.058	-0.001	-0.809 (active)	-0.022	0.032	0.001	0.022	-0.009	0.012	-0.019	0.077	0.013
GTF2H3 (UniProt Q13889)	0.061	0.049	-0.012	-0.003	-0.047	-0.012	-0.031	-0.2	0.021	0.023	-0.009	0.058	0.041	0	0.024	-0.064	-0.113	-0.02	-0.025	0.023
HSD17B12 (UniProt Q53GQ0)	0.046	0.191	0.012	-0.061	0.063	0.371 (active)	-0.018	0.055	-0.009	0.243	0.067	-0.039	0.184	-0.039	-0.095	0.002	0.092	-0.02	0.089	-0.018
HNRNPH2 (UniProt P55795)	0.029	-0.171	0.096	-0.023	0.054	0.06	0.113	0.177	-0.024	-0.159	0.056	0.006	-0.09	-0.231	-0.061	-0.103	-0.021	0.041	-0.236	-0.115
GLUL (UniProt P15104)	-0.07	0.008	-0.267 (active)	0.062	0.035	-0.014	-0.014	-0.047	-0.126	0.005	-0.027	-0.038	-0.061	0.062	0.015	-0.148	-0.035	-0.085	0.011	-0.112
GTF3C5 isoform 3 (UniProt Q9Y5Q8)	0.01	0.17	0.016	0.158	-0.106	0.043	0.063	0.034	0.095	-0.248	0.028	-0.013	-0.04	-0.167	-0.269	-0.137	0.027	-0.063	0.01	0.065
HPCAL1 (UniProt P37235)	0.015	0.011	0.08	-0.047	0.032	-0.033	0.024	-0.014	-0.027	-0.054	-0.09	0.027	-0.076	0.033	-0.031	-0.028	-0.011	0.053	-0.032	0.016
HIC2 (UniProt Q96JB3)	-0.037	0.067	-0.079	0.043	-0.103	0.088	0.121	0.011	0.121	-0.061	0.065	0.006	0.075	-0.446 (active)	0.071	-0.181	-0.124	-0.032	-0.051	-0.051
HOOK3 (UniProt Q86VS8)	-0.042	-0.123	-0.05	0.036	0.05	-0.067	0.037	0.033	0.019	-0.199	-0.047	0.029	-0.088	-0.078	-0.07	0.009	0.002	-0.027	-0.001	-0.024
GNPAT (UniProt O15228)	0.029	-0.071	0.087	-0.088	0.021	-0.076	-0.002	0.06	0.034	-0.006	-0.129	0.045	-0.011	-0.008	0.014	-0.028	0.059	0.005	0.031	0.005
GLUD1 (UniProt P00367)	0.16	-0.016	0.058	0.005	0.006	0.141	-0.071	-0.057	0.048	-0.048	0.25	0.012	0.382 (active)	0.266 (active)	0.056	-0.015	0.173	0.04	0.068	0.046
GYS1 (UniProt P13807)	0.017	-0.097	-0.187	0.311	-0.147	-0.015	-0.079	0.184	0.271	-0.231	0.107	0.011	0.237	-0.18	0.172	-0.036	-0.266	-0.139	0.147	0.001
H2AZ1 (UniProt P0C0S5)	-0.027	-0.062	-0.47	0.345	-0.09	-0.006	-0.146	-0.084	0.178	-0.147	0.173	-0.204	-0.138	-0.029	-0.092	-0.006	-0.369	-0.133	0.013	-0.083
HBA1 (UniProt P69905)	0.009	0.097	0.213	-0.058	0.094	0.025	0.081	0.004	0	0.24	-0.013	0.138	0.029	0.017	0.044	0.01	0.156	0.345 (active)	-0.084	0.024
GMEB2 (UniProt Q9UKD1)	-0.012	0.041	-0.063	-0.09	-0.028	-0.001	0.051	0.009	0.053	0.071	0.019	0.013	0.019	-0.021	-0.036	-0.05	-0.084	-0.006	-0.011	-0.041
